# The list is not random: actives were taken first. Their share in the collection is about 2.3%.
# Bim-Mcl-1: disrupts Bim peptide binding to human Mcl-1. Q07820. Bead-based flow cytometry, Bim peptide-Mcl-1 binding. inhibition, % at 10 µM. 0.1% of 190,000 active; in the data active means inhibition above about 40%;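 further: 0% = no compound tracer wells and 100% = peptide blocker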
# Target sequence (Q07820 whole entry, looked up): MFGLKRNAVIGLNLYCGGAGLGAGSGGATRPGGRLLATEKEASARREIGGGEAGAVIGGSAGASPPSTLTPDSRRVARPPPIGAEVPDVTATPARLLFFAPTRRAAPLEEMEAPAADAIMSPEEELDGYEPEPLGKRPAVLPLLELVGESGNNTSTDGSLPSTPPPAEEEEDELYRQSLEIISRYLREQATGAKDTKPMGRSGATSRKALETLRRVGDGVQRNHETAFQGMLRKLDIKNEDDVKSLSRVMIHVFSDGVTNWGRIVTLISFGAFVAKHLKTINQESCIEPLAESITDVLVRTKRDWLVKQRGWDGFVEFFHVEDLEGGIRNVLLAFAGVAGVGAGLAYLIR
# Mcl1 Bid PPI: Mcl-1/Bid interaction inhibition | 0.97% of 220,000 active | inhibition, % at 21.7 µM | AID 1021 | TR-FRET Mcl-1/Bid-Dy647 peptide binding, 1536-well;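 active means compounds that cut the binding signal by more than half at the single screening dose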;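 further: His-tagged Mcl-1 with europium anti-His antibody binding Bid BH3 peptide; 0% = Mcl-1 plus peptide wells and 100% = peptide-only wells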
# MCL1 BIM primary: disrupts human MCL1 binding to BIM-BH3 peptide. GST-MCL1 / FITC-Bim-BH3 fluorescence polarization. inhibition, % at 10.9 µM. 0.68% of 320,000 active. AID 2057;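 active means inhibition above the mean inhibition of all tested compounds plus 3 SD, set per campaign, cut at about 40% in these data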;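 further: 0% = DMSO wells and 100% = unlabeled Bim-BH3 peptide control; higher means more loss of mP so more displacement of Bim peptide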
# GLD-1 RNA inh: GLD-1-TGE RNA interaction inhibition (C. elegans). Q17339. purified GLD-1 + fluorescein TGE RNA, fluorescence polarization. inhibition, % at 5.96 µM. 0.44% of 320,000 active;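 active means percent inhibition above a per-plate cutoff, the plate mean of test compounds plus 3 SD, cut at about 30% in these data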;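 further: 0% = DMSO wells with GLD-1 and probe and 100% = wells lacking GLD-1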
# Bcl-xL primary: inhibitors of human Bcl-xL. Q07817. GST-Bcl-xL / FITC-Bim BH3 peptide fluorescence polarization. inhibition, % at 10.9 µM. 0.7% of 320,000 active. AID 2129;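 active means inhibition above the mean of all tested compounds plus 3 SD, cutoff set per campaign, cut at about 30% in these data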;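 further: 0% = DMSO wells and 100% = unlabeled Bim-BH3 peptide competitor; inhibitors lower millipolarization by displacing the labeled peptide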
# Target sequence (Q07817 whole entry, looked up): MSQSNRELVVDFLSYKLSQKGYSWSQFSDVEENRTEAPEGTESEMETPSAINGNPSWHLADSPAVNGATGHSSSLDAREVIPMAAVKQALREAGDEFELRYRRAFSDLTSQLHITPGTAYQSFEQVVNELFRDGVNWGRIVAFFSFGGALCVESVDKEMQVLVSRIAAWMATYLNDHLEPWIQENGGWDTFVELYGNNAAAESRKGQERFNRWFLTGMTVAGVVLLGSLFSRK
# Mcl1 Noxa PPI: Mcl-1/Noxa interaction inhibition; Q07820; TR-FRET Mcl-1/Noxa peptide binding, 2 h; inhibition, % at 21.7 µM; 1.5% of 220,000 active; AID 1022;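 active means compounds that cut the protein-peptide binding signal by more than 50% relative to plate controls in a single-dose test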;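 further: His-tagged Mcl-1 with rhodamine Noxa BH3 peptide and terbium anti-His antibody; 0% = Mcl-1 plus Noxa peptide wells and 100% = peptide-only wells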
# Starred values were filed as active, the others as inactive; . = no result given.
SMILES,Bim-Mcl-1,Mcl1 Bid PPI,MCL1 BIM primary,GLD-1 RNA inh,Bcl-xL primary,Mcl1 Noxa PPI
CCC(C)c1ccc(NC(=O)c2cccnc2)cc1 (stereo unspecified),-1,-10,-2,2,3,27
CCN1/C(=C/C=C/c2oc3ccc4ccccc4c3[n+]2CC)Oc2ccc3ccccc3c21,24,89*,135*,-69,80*,21
CCCCC(=O)Nc1ccc(C(=O)N2CCC(C(=O)OCC)CC2)cc1,64*,-6,5,3,6,17
COc1cc(/C=C/C(=O)O)ccc1O,.,.,0,1,4,.
Cc1ccc(C(=O)Nc2cccc(-c3cnc4ccccc4n3)c2)cc1,-2,-9,-2,0,-3,-11
NS(=O)(=O)c1ccc(CNC(=O)c2cc(-c3ccccn3)nc3ccc(Cl)cc23)cc1,1,-63,44*,14,41*,54*
COC(=O)CCCC(=O)N1CCCC(CCC(=O)NCc2ccc(F)c(F)c2)C1 (stereo unspecified),-1,-1,-13,-7,-1,6
O=C(O)c1ccc2nc(-c3ccco3)c(-c3ccco3)nc2c1,5,-10,.,.,.,80*
O=C(c1ccco1)N1CCCC(N2CCN(c3cccc(C(F)(F)F)c3)CC2)C1 (stereo unspecified),.,.,5,-3,4,.
CCc1cc2c(=O)c(-c3nc4ccccc4n3C)c(C)oc2c(CN(CC)CC)c1O,-5,-66,-3,7,-2,-6
CCOC(=O)C1=C(Cc2ccc(C)cc2)C(=O)c2ccccc2C1=O,0,-16,37,43*,27,67*
Cc1ccc(-n2nnnc2SCc2nc3sc(C)c(C)c3c(=O)[nH]2)cc1,-1,-21,-55,2,-16,9
COc1cc(-n2cnnn2)ccc1S(=O)(=O)N1CCOCC1,-3,-15,3,-1,32*,17
CCCN(CC(=O)Nc1ccccc1C)C(=O)c1ccc(N2CCCC2)c([N+](=O)[O-])c1,.,.,1,2,4,.
O=C(Nc1ccc2oc(=O)ccc2c1)c1ccc(-c2ccc(Cl)cc2)o1,-7,56*,2,5,5,-15
Clc1ccc(-c2nsc(N3CCOCC3)n2)c(Cl)c1,.,.,3,-8,7,.
CC(=O)c1c(C)oc2c1cc(NS(=O)(=O)c1ccc(C(=O)O)cc1)c1ccccc12,.,.,1,16,8,.
CN(CC(=O)Nc1ccccc1Cl)C(=O)c1cccc(-n2cccc2)c1,.,.,1,-2,-1,.
Cc1ccn2c(CNCc3cnn(C)c3)c(C(=O)N3CCCCCC3)nc2c1,.,.,0,-1,67*,.
Cc1ccc(NC(=O)Cn2ncc(Cl)c(Cl)c2=O)cc1S(=O)(=O)N1CCCCC1,.,.,-27,0,-8,.
O=C(c1cc(-c2ccco2)on1)N1CCc2ccccc2C1,-3,15,2,-1,2,69*
Clc1ccc2c(N/N=C/c3ccc(Br)cc3)ccnc2c1,4,45,-1,9,-1,42
CCOC(=O)c1c(S(=O)(=O)N2CCC(C)CC2)c(C)n(C)c1C,.,.,-1,3,-2,.
O=C(O)Cn1cnc2c(=S)nc[nH]c21,.,99*,-3,1,4,9
Cc1cccc(-n2c(SCC(=O)Nc3nnc(C)s3)nnc2-c2ccoc2C)c1,-8,67*,4,5,4,-4
SMILES,Bim-Mcl-1,Mcl1 Bid PPI,MCL1 BIM primary,GLD-1 RNA inh,Bcl-xL primary,Mcl1 Noxa PPI
CC(Oc1ccc(Cl)cc1Cl)C(=O)N(C)c1ccccc1 (stereo unspecified),0,94*,7,9,0,16
Nc1c2c(nc3ccc(Br)cc13)N(c1ccccc1)CC2,3,9,-6,3,-1,25
S=c1[nH]nc(COc2ccc(Cl)cc2Cl)n1-c1ccccc1,.,.,-3,1,0,.
Cc1ccc2nc3n(c2c1)CCCN3,.,.,1,2,-1,.
COc1ccc2cc3c(N)nn(C(=O)c4ccc(Cl)c([N+](=O)[O-])c4)c3nc2c1,8,54*,15,-5,0,17
CC(C)Oc1ccc(OCCCN2CCCCCC2)cc1,-3,54*,8,1,3,-5
O=C(O)c1ccccc1N/N=C/C1=C(N2CCOCC2)C(=C\c2ccccc2)/CC1,.,-42,12,0,6,63*
Cc1nc(NC(=O)CC(C)C)sc1-c1csc(Nc2ccc(Cl)cc2)n1,64*,4,-9,-3,-1,44
O=[N+]([O-])c1cccc(/C=N/n2c(-c3cccnc3)n[nH]c2=S)c1,-2,-62,-17,2,-29,50
O=S(=O)(NCC(c1ccc2c(c1)OCO2)N1CCOCC1)c1ccc(Br)cc1 (stereo unspecified),.,.,-6,-1,3,.
COCCCNC(=O)c1cc2c(=O)n3cc(C)ccc3nc2nc1NCC1CCCO1 (stereo unspecified),-10,66*,7,3,8,-1
Cc1c(Cc2ccccc2)c(=O)oc2cc(OCC(=O)N3CCC(C(=O)O)CC3)ccc12,.,.,-3,1,3,.
CCSc1ccccc1C(=O)NCc1ccc(S(N)(=O)=O)cc1,-3,-5,12,3,-3,53*
COc1ccc2[nH]c3c(N4CCc5ccccc5C4)ncnc3c2c1,.,-1,0,4,4,62*
Oc1ccc(N2CCN(c3ncnc4sc(-c5ccccc5)cc34)CC2)cc1,2,15,.,.,.,87*
COc1cc(/C=C2\SC(=Nc3c(C)n(C)n(-c4ccccc4)c3=O)NC2=O)ccc1O,0,-35,.,.,.,51*
COCCCNC(=O)Cn1ccc(N)nc1=O,.,.,7,-1,5,.
O=S(=O)(c1ccc(NC(=S)NCc2ccc(F)cc2)cc1)N1CCOCC1,.,.,13,9,9,.
Cc1ncsc1CCOC(=O)c1cccnc1,0,54*,-2,-5,-2,24
O=[N+]([O-])c1ccccc1N/N=C\c1ccccc1Cl,-1,3,-1,8,5,16
O=C1CSC(=S)N1/N=C/c1cc(Br)c(O)c(Br)c1,.,.,-43,-65,-4,.
CCN(CC)S(=O)(=O)c1ccc(N2CCCC2)c(NS(=O)(=O)c2ccccc2)c1,0,-44,9,14,13,-4
Cc1ccccc1NS(=O)(=O)c1ccc2[nH]cc(C(=O)N(C)Cc3ccco3)c(=O)c2c1,-3,51*,12,-2,8,11

# Screening data: PubChem, several laboratories
